Experimental data: publication PMC7862700, “An all-to-all approach to the identification of sequence-specific readers for epigenetic DNA modifications on cytosine”

Assays:
Assay in all cases: DAPPL (digital affinity profiling via proximity ligation, sequencing); 10 mM Tris-HCl pH 7.5, 50 mM NaCl, 1 mM DTT, 4% glycerol, room temperature, 30 min; GST-TFs on glutathione beads, 16-mer random dsDNA library, 0.1% formaldehyde crosslink after washing; high values mean tight binding
[1] = biological target: T1, FLI1 (Homo sapiens, UniProt Q01543 1-452); conditions: protein: recombinant; tags: N-terminal GST; dsDNA, one strand shown
T1 sequence: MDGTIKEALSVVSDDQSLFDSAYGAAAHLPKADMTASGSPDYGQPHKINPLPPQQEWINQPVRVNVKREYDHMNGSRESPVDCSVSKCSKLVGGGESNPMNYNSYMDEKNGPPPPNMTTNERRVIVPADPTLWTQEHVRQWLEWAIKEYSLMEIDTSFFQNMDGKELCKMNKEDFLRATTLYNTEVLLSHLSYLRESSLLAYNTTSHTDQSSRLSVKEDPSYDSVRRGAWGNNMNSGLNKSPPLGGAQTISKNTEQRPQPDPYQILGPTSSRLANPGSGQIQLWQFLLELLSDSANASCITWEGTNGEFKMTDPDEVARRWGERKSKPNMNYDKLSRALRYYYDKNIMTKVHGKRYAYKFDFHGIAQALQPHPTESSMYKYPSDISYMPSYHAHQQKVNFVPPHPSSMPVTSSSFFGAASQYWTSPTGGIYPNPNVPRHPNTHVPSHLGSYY
In short: (§1)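 Human transcription factors carrying a GST fusion were produced in yeast, bound to glutathione beads, tagged with DNA barcodes and pooled together with a tag-only sample. Each pool was held with 200 nmole of a random double-stranded 16-mer DNA library in Tris/NaCl/DTT/glycerol buffer for 30 min at room temperature, then washed, crosslinked in 0.1% formaldehyde, proximity-ligated with BsaI/T4 ligase (1 h, 37 °C), PCR-amplified and sequenced on an Illumina NextSeq500. Binding signal is the read frequency of each hexamer for a given factor divided by its frequency in the tag-only sample.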

[2] = biological target: T2, ELK1 (Homo sapiens, UniProt P19419 1-428); conditions: protein: recombinant; tags: N-terminal GST; dsDNA, one strand shown
T2 sequence: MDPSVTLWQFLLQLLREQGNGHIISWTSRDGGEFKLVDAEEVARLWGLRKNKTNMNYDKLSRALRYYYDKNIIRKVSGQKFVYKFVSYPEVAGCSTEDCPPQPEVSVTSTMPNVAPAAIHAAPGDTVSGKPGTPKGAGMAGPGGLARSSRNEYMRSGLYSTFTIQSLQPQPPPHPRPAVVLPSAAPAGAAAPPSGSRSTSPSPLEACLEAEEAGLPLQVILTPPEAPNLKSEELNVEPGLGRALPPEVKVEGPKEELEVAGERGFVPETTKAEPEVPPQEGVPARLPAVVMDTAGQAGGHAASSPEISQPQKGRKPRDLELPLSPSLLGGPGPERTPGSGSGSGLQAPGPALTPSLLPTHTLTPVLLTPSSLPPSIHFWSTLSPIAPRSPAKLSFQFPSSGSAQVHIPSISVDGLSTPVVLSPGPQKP
In short: as §1

[3] = biological target: T3, GABPA (Homo sapiens, UniProt Q06546 1-454); conditions: protein: recombinant; tags: N-terminal GST; dsDNA, one strand shown
T3 sequence: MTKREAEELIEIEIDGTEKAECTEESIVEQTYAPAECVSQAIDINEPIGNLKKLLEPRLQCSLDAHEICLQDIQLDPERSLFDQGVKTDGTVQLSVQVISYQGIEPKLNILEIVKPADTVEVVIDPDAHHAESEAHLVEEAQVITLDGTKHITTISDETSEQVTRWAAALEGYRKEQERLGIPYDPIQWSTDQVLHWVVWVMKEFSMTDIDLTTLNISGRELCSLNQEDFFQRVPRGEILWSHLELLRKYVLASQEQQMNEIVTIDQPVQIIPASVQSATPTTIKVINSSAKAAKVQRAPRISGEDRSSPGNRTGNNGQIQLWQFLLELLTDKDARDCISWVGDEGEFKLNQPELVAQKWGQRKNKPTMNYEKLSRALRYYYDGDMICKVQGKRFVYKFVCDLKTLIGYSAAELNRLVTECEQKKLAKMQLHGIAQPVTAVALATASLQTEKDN
In short: as §1

[4] = biological target: T4, ERG (Homo sapiens, UniProt P11308 1-479); conditions: protein: recombinant; tags: N-terminal GST; dsDNA, one strand shown
T4 sequence: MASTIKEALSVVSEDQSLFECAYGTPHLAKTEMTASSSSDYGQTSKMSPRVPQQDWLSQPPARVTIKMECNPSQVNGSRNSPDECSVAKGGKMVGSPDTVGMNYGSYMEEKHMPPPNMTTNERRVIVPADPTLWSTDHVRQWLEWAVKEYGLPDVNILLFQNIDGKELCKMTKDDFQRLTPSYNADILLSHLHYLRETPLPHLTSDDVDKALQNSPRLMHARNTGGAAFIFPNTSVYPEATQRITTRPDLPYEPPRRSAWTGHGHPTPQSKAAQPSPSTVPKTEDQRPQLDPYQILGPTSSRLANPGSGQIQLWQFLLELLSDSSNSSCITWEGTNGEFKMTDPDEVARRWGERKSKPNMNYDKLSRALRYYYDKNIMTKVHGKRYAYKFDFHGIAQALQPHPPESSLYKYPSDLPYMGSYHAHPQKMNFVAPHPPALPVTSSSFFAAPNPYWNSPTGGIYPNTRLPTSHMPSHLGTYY
In short: as §1

[5] = biological target: ELF1 (Homo sapiens, UniProt P32519 1-619); conditions: protein: recombinant; tags: N-terminal GST; dsDNA, one strand shown
In short: as §1

[6] = biological target: T5, EHF (Homo sapiens, UniProt Q9NZC4 1-300); conditions: protein: recombinant; tags: N-terminal GST; dsDNA, one strand shown
T5 sequence: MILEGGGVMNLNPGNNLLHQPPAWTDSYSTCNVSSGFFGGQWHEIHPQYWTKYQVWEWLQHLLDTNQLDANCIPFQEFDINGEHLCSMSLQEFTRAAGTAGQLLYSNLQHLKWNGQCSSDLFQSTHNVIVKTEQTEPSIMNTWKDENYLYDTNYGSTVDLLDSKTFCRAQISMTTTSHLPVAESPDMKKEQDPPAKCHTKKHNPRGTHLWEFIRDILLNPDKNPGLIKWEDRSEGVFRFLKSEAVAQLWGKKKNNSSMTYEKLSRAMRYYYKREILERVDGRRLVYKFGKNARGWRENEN
In short: as §1

[7] = biological target: SPI1 (Homo sapiens, UniProt P17947 1-270); conditions: protein: recombinant; tags: N-terminal GST; dsDNA, one strand shown
In short: as §1

[8] = biological target: SPIB (Homo sapiens, UniProt Q01892 1-262); conditions: protein: recombinant; tags: N-terminal GST; dsDNA, one strand shown
In short: as §1

[9] = biological target: T6, ELK3 (Homo sapiens, UniProt P41970 1-407); conditions: protein: recombinant; tags: N-terminal GST; dsDNA, one strand shown
T6 sequence: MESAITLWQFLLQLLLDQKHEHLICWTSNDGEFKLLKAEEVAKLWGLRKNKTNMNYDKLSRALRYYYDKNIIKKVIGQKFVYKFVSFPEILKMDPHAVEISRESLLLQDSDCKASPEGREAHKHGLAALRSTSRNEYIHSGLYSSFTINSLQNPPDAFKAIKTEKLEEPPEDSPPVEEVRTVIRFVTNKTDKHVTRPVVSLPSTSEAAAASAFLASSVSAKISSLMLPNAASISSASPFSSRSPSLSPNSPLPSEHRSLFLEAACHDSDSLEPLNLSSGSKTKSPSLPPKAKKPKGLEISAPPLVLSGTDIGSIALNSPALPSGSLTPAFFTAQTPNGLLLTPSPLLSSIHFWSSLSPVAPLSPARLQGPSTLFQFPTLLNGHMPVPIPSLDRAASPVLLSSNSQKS
In short: as §1

[10] = biological target: T7, FEV (Homo sapiens, UniProt Q99581 1-238); conditions: protein: recombinant; tags: N-terminal GST; dsDNA, one strand shown
T7 sequence: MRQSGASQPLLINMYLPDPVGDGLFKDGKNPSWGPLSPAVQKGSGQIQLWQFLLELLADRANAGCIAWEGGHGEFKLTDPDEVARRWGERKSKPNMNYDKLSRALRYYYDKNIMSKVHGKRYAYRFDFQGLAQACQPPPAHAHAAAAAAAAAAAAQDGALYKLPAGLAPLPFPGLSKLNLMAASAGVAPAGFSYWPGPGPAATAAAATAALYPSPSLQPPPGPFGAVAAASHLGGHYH
In short: as §1

[11] = biological target: ETV5 (Homo sapiens, UniProt P41161 1-510); conditions: protein: recombinant; tags: N-terminal GST; dsDNA, one strand shown
In short: as §1

[12] = biological target: HSF1 (Homo sapiens, UniProt Q00613 1-529); conditions: protein: recombinant; tags: N-terminal GST; chain copies: 3; dsDNA, one strand shown
In short: as §1

[13] = biological target: T8, SPIC (Homo sapiens, UniProt Q8N5J4 1-248); conditions: protein: recombinant; tags: N-terminal GST; dsDNA, one strand shown
T8 sequence: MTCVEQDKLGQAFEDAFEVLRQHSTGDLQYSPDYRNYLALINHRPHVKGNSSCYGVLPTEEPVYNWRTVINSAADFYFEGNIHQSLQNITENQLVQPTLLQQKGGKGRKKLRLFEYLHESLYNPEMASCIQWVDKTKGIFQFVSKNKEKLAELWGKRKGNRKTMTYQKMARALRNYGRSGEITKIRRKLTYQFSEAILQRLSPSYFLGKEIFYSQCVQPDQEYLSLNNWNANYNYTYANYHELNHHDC
In short: as §1

[14] = biological target: ELF4 (Homo sapiens, UniProt Q99607 1-663); conditions: protein: recombinant; tags: N-terminal GST; dsDNA, one strand shown
In short: as §1

[15] = biological target: T9, ELK4 (Homo sapiens, UniProt P28324-2 1-405); conditions: protein: recombinant; tags: N-terminal GST; dsDNA, one strand shown
T9 sequence: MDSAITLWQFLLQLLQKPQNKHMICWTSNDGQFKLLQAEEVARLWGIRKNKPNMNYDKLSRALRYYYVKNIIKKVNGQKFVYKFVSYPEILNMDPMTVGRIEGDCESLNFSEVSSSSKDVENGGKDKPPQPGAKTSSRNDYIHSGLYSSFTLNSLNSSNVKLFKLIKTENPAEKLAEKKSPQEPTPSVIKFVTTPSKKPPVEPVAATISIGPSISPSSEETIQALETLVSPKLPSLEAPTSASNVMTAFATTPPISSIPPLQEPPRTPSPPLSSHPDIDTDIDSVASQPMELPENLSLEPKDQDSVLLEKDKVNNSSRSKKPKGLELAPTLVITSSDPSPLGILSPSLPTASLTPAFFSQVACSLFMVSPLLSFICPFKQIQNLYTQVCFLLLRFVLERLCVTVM
In short: as §1

[16] = biological target: T10, ETV2 (Homo sapiens, UniProt O00321 1-342); conditions: protein: recombinant; tags: N-terminal GST; dsDNA, one strand shown
T10 sequence: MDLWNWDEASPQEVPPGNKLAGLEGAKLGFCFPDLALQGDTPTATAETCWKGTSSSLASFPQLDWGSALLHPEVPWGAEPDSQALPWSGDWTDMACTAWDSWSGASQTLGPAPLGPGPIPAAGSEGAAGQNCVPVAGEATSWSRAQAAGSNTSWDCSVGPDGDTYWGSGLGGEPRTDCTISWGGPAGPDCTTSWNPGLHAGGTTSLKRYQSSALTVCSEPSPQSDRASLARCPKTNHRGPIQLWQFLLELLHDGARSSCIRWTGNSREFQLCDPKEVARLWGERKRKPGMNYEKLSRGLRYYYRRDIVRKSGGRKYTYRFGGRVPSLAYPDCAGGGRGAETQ
In short: as §1

[17] = biological target: T11, ELF3 (Homo sapiens, UniProt P78545 1-371); conditions: protein: recombinant; tags: N-terminal GST; dsDNA, one strand shown
T11 sequence: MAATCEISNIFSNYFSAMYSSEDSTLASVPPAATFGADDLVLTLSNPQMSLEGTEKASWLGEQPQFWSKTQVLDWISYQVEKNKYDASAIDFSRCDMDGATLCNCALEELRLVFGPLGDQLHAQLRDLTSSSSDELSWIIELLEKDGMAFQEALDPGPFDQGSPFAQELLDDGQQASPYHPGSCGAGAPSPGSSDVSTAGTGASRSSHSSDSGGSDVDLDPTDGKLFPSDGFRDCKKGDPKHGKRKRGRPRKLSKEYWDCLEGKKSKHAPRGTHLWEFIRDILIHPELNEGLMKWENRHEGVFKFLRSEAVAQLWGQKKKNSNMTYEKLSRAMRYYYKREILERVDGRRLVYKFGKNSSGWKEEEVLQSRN
In short: as §1

[18] = biological target: CRX (Homo sapiens, UniProt O43186 1-299); conditions: protein: recombinant; tags: N-terminal GST; dsDNA, one strand shown
In short: as §1

[19] = biological target: ETV1 (Homo sapiens, UniProt P50549 1-477); conditions: protein: recombinant; tags: N-terminal GST; dsDNA, one strand shown
In short: as §1

Sequence of SPIB (Q01892 whole entry): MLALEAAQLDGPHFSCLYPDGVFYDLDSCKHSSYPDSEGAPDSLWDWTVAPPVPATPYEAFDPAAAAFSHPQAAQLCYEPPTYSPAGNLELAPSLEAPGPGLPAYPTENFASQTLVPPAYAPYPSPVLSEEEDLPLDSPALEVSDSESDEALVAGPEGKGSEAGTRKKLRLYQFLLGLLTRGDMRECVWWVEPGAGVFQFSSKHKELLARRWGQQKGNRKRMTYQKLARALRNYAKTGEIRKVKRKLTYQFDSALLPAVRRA
Sequence of ELF1 (P32519 whole entry): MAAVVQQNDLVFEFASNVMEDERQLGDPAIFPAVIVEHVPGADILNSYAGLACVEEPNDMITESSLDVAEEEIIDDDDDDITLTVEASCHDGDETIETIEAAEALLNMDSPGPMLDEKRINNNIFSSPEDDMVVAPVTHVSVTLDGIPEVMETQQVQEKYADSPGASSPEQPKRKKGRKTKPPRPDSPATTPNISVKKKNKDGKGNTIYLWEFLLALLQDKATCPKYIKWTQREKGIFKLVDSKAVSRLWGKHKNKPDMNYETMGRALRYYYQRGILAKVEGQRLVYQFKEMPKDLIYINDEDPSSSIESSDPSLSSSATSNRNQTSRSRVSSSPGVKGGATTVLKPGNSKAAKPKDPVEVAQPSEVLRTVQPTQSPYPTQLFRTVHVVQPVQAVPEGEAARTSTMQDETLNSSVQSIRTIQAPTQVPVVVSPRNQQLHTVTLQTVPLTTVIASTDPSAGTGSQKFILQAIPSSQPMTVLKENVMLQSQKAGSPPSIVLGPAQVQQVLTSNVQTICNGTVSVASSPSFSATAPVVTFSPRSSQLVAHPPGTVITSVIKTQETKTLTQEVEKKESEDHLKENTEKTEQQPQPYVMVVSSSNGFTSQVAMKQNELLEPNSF
Sequence of ETV5 (P41161 whole entry): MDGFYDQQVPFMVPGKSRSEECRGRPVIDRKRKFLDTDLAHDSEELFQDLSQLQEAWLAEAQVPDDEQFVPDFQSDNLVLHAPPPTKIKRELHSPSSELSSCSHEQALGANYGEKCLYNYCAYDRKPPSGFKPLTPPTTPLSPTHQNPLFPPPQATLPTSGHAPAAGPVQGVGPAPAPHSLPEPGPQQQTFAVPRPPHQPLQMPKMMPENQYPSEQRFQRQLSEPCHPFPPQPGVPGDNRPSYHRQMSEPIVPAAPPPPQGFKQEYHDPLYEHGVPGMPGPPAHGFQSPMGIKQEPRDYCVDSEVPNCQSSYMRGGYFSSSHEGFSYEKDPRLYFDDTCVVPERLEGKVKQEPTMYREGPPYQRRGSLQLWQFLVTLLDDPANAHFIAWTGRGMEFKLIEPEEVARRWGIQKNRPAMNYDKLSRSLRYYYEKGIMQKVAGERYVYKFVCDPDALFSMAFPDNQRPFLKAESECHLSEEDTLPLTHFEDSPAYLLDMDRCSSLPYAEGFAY
Sequence of ETV1 (P50549 whole entry): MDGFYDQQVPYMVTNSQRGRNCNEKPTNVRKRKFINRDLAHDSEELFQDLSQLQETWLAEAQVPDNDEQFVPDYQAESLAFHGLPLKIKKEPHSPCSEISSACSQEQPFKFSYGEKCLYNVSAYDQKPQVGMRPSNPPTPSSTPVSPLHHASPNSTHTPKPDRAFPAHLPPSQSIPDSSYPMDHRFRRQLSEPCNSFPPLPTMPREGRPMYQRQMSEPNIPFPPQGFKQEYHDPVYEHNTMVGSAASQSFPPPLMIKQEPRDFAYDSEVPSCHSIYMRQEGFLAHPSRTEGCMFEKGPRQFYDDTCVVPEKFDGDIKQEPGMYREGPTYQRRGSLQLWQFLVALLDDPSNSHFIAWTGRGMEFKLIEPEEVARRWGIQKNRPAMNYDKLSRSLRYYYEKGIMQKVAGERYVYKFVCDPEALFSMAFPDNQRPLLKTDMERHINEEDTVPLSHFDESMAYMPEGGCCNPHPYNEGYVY
Sequence of ELF4 (Q99607 whole entry): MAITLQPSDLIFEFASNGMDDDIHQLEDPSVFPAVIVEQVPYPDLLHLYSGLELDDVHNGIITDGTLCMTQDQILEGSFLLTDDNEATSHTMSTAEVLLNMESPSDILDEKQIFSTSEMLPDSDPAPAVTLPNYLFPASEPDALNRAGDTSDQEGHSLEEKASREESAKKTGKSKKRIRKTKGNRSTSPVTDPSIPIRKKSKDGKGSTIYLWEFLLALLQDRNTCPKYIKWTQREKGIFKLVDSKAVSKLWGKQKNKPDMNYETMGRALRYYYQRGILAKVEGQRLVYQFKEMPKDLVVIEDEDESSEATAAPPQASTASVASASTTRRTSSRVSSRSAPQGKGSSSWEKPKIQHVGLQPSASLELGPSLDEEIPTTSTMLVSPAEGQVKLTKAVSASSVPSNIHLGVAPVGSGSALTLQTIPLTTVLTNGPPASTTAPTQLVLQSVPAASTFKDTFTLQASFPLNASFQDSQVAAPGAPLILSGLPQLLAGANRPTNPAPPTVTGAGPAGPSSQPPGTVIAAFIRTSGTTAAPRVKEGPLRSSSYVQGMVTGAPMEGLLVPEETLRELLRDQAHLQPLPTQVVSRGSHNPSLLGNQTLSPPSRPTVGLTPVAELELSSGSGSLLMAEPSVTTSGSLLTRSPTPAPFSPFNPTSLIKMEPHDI
Sequence of HSF1 (Q00613 whole entry): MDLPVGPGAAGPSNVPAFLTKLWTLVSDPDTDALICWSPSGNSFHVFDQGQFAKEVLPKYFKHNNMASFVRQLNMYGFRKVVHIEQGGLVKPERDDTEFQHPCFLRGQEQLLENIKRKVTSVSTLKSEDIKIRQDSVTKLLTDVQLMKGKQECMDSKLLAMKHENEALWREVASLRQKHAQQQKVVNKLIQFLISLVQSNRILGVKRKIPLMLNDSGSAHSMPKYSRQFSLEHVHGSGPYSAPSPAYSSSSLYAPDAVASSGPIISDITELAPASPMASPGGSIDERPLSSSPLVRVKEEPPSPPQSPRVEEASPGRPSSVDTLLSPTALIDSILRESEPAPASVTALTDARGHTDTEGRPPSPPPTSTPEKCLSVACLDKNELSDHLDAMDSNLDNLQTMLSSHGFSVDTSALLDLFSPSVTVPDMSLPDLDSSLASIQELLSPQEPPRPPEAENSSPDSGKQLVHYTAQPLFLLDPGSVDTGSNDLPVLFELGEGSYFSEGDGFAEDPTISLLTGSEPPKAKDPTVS
Sequence of CRX (O43186 whole entry): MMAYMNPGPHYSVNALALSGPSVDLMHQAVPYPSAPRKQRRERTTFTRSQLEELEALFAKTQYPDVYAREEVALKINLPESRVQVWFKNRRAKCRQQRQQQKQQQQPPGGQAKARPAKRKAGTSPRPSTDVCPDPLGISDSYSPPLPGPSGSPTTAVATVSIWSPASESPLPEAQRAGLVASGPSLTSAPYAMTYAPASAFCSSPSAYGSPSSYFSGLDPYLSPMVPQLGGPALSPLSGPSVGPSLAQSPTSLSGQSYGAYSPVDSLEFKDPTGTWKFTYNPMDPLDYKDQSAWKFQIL

ATTACC
binding signal [1]: 1.22 fold enrichment (6-mer frequency, TF over GST control)
binding signal [2]: 1.13 fold enrichment (6-mer frequency, TF over GST control)
binding signal [3]: 1.16 fold enrichment (6-mer frequency, TF over GST control)
binding signal [4]: 1.26 fold enrichment (6-mer frequency, TF over GST control)
binding signal [5]: 1.23 fold enrichment (6-mer frequency, TF over GST control)
binding signal [6]: 1.4 fold enrichment (6-mer frequency, TF over GST control)
binding signal [7]: 1.16 fold enrichment (6-mer frequency, TF over GST control)
binding signal [8]: 1.36 fold enrichment (6-mer frequency, TF over GST control)
binding signal [9]: 1.26 fold enrichment (6-mer frequency, TF over GST control)
binding signal [10]: 1.25 fold enrichment (6-mer frequency, TF over GST control)
binding signal [11]: 1.36 fold enrichment (6-mer frequency, TF over GST control)
binding signal [12]: 1.58 fold enrichment (6-mer frequency, TF over GST control)
binding signal [13]: 1.26 fold enrichment (6-mer frequency, TF over GST control)
binding signal [14]: 1.17 fold enrichment (6-mer frequency, TF over GST control)
binding signal [15]: 1.21 fold enrichment (6-mer frequency, TF over GST control)
binding signal [16]: 1.4 fold enrichment (6-mer frequency, TF over GST control)
binding signal [17]: 1.1 fold enrichment (6-mer frequency, TF over GST control)
binding signal [18]: 2.17 fold enrichment (6-mer frequency, TF over GST control)
binding signal [19]: 1.23 fold enrichment (6-mer frequency, TF over GST control)
